Of roughly 7,900 targets only a part is listed; those with a hit were picked by preference. About 0.6% of all pairs of compound and target were hits. Values without a mark were called inactive.
Assays:
Test in all cases: log2 fold change, soluble protein after heating vs DMSO (PISA); higher = thermal stabilisation; K562 cells, 10 uM, 30 min; active = over 0.2 and 3.5 SD of the protein, either way, in both replicates (recomputed)
[1] = compound: C#Cc1cccc(Nc2ncnc3cc(OCCOC)c(OCCOC)cc23)c1 [erlotinib]
In short: (§1)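 K562 cells at 2×10^6 cells/mL were treated with 10 μM compound for 30 min. Aliquots were heated for 3 min across 48°C-58°C, pooled, and extracted in PBS with 0.5% NP-40 at 4°C; soluble protein was the supernatant after 21,000xg for 90 min. Soluble protein was quantified by TMTpro 16plex LC-MS/MS with channel sums equalised, and reported as log2 fold change in thermal stability against DMSO controls, with values from duplicates.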

[2] = compound: C/C(=N\NC(=O)C1=CC(=CC=C1)S(=O)(=O)N2CCOCC2)/C3=C(C=CC(=C3)Cl)O
In short: as §1

[3] = compound: C1=CC(=C(C=C1Cl)C2=NC3=NC=CN=C3C(=N2)NC4=CC=NC=C4)F
In short: as §1

[4] = compound: C1=CC(=CC=C1C2=NC3=C(N2)C=C(C=C3)C(=O)N)OC4=CC=C(C=C4)Cl
In short: as §1

[5] = compound: C1=CC2=C(C=CC(=C2)/C=C\3/C(=O)NC(=NCC4=CC=CS4)S3)N=C1
In short: as §1

[6] = compound: C1=CC2=NC=CN=C2C=C1/C=C/3\C(=O)NC(=O)S3
In short: as §1

[7] = compound: C1=CC=C(C=C1)C2=NC(=C(N2)C3=CC=NC=C3)C4=CC(=C(C=C4)Cl)O
In short: as §1

[8] = compound: C1=CC=C2C(=C1)C3=NNC4=CC=CC(=C43)C2=O
In short: as §1

[9] = compound: C1CCN(C1)C(=O)NC2=CC=CC(=C2)NC3=NC=C(C(=N3)NCCC4=CN=CN4)Br
In short: as §1

[10] = compound: C1CN(CCC1(CC2=CC=C(C=C2)Cl)N)C3=NC=NC4=C3C=CN4
In short: as §1

[11] = compound: C1COCCN1CCN2C3=CC=CC=C3N=C2NC(=O)C4=CC(=CC=C4)[N+](=O)[O-] [IRAK-1-4 Inhibitor I]
In short: as §1

[12] = compound: C=CC(=O)N1CCC[C@@H](n2nc(-c3ccc(Oc4ccccc4)cc3)c3c(N)ncnc32)C1 [ibrutinib]
In short: as §1

[13] = compound: CC(=O)c1cnc2ccc(-c3cc(Cl)c(O)c(Cl)c3)nc2c1N[C@H]1CC[C@H](CN(C)C)CC1
In short: as §1

[14] = compound: CC(C)(C)Cn1c(N)nc2ccc(-c3[nH]c(C(C)(C)C)nc3-c3ccc(F)cc3)nc21 [ralimetinib]
In short: as §1

[15] = compound: CC(C)(O)CC(=O)NCCn1ccc2ncnc(Nc3ccc(Oc4cccc(C(F)(F)F)c4)c(Cl)c3)c21
In short: as §1

[16] = compound: CC(C)C1=C2N=C(C=C(N2N=C1)NCC3=CC=CC=C3)NCCCCCCN
In short: as §1

[17] = compound: CC(C)C[C@@H](C=O)NC(=O)[C@H](CC(C)C)NC(=O)[C@H](CC(C)C)NC(=O)OCc1ccccc1
In short: as §1

[18] = compound: CC(C)N(C[C@H]1O[C@@H](n2cnc3c(N)ncnc32)[C@H](O)[C@@H]1O)[C@H]1C[C@@H](CCc2nc3cc(C(C)(C)C)ccc3[nH]2)C1 [pinometostat]
In short: as §1

[19] = compound: CC1=C(C(CC(=O)N1)C2=CC=C(C=C2)C(F)(F)F)C(=O)NC3=C(C=C4C(=C3)C=NN4)F
In short: as §1

[20] = compound: CC1=C(C2=C(C=C1)C(=O)C3=CC=CC=C3N2CCCN)C
In short: as §1

Chain of UniProt Q53EL6 (Q53EL6 whole entry, looked up): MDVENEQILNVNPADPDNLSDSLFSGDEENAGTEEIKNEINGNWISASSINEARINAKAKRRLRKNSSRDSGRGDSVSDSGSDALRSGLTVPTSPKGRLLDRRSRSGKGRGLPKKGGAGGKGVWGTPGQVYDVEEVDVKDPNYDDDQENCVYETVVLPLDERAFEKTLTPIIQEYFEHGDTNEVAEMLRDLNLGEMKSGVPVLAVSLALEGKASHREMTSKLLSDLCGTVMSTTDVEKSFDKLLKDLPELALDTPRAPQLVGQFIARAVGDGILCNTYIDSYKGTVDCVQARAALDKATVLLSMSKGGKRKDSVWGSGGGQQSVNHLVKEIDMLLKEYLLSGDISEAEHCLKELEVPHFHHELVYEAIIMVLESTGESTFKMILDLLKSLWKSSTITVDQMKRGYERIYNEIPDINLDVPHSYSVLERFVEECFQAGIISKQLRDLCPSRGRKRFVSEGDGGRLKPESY
Chain of UniProt Q14997 (Q14997 whole entry, looked up): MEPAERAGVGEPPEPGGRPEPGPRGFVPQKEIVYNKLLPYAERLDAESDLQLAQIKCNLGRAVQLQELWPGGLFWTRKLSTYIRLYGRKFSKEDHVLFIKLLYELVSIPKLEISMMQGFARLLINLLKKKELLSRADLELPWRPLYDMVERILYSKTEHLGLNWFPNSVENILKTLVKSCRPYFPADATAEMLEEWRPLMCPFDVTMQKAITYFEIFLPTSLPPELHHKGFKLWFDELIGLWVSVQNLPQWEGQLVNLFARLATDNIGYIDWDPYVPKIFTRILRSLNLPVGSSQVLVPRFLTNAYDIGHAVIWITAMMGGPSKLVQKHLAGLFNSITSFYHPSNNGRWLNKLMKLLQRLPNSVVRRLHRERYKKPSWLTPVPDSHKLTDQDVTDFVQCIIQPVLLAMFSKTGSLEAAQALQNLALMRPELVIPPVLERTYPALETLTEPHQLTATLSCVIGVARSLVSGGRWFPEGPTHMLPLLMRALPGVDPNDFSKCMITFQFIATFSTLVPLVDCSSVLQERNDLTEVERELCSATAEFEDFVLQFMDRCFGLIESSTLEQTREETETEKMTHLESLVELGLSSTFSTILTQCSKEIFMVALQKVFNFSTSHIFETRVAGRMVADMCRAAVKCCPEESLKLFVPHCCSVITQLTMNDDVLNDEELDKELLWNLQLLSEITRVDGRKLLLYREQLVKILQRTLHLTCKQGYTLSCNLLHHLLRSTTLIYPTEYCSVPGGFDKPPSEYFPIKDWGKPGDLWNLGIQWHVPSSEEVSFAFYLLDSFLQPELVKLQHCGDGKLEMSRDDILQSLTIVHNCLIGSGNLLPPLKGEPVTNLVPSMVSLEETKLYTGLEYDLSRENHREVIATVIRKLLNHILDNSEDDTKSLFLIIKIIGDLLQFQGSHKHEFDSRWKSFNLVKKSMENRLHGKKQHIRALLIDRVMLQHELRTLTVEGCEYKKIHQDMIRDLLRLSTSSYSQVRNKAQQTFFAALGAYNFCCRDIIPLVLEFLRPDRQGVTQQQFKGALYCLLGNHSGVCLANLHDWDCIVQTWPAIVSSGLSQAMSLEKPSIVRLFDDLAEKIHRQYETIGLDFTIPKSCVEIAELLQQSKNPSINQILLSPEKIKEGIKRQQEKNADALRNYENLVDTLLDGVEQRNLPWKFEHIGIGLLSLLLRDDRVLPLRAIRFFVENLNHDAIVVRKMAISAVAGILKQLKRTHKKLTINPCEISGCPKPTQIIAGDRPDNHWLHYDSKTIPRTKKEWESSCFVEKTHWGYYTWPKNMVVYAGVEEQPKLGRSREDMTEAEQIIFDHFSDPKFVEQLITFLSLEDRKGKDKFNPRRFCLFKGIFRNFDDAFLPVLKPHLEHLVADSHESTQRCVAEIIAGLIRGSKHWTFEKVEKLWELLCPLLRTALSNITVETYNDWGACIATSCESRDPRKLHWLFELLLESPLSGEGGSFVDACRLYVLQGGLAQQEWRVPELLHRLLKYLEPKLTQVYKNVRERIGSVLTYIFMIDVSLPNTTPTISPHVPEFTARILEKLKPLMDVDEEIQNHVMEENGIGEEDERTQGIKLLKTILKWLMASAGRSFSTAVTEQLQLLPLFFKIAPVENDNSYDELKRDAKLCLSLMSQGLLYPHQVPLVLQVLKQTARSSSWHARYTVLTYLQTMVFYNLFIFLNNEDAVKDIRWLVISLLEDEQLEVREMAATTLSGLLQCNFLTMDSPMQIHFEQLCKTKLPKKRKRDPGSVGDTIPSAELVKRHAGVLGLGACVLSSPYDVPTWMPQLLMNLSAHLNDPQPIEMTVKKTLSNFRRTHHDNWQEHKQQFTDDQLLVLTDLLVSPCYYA
Chain of UniProt Q15121 (Q15121 whole entry, looked up): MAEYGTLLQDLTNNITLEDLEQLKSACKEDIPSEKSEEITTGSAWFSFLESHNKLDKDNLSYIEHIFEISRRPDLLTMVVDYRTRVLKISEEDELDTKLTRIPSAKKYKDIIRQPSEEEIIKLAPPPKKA
Chain of UniProt Q16822 (Q16822 whole entry, looked up): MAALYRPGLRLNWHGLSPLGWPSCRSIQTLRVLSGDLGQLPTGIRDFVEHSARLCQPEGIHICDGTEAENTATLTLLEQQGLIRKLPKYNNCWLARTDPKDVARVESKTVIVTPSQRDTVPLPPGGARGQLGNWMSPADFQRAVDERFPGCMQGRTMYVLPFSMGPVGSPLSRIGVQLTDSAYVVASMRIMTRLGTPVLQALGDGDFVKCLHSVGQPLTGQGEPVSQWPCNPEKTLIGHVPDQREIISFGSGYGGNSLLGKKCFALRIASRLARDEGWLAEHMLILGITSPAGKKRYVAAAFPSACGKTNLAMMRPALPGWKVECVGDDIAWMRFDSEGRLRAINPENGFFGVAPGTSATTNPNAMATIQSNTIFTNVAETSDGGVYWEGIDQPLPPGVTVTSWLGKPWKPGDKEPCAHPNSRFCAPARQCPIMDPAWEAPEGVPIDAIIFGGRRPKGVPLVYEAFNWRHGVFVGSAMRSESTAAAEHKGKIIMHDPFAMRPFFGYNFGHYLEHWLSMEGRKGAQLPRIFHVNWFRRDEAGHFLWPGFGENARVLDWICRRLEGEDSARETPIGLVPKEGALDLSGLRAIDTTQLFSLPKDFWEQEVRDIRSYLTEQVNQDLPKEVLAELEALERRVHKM
Chain of UniProt O60256 (O60256 whole entry, looked up): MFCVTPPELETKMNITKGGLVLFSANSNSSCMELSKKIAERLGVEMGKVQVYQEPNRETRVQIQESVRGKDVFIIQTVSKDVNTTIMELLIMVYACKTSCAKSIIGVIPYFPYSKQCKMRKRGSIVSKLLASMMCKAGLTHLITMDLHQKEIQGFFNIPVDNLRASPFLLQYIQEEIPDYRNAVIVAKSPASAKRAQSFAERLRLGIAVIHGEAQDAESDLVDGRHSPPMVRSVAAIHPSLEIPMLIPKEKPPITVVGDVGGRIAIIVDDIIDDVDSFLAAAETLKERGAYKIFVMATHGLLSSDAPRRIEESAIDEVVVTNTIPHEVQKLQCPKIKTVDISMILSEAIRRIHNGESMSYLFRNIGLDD
Chain of UniProt Q2TAL8 (Q2TAL8 whole entry, looked up): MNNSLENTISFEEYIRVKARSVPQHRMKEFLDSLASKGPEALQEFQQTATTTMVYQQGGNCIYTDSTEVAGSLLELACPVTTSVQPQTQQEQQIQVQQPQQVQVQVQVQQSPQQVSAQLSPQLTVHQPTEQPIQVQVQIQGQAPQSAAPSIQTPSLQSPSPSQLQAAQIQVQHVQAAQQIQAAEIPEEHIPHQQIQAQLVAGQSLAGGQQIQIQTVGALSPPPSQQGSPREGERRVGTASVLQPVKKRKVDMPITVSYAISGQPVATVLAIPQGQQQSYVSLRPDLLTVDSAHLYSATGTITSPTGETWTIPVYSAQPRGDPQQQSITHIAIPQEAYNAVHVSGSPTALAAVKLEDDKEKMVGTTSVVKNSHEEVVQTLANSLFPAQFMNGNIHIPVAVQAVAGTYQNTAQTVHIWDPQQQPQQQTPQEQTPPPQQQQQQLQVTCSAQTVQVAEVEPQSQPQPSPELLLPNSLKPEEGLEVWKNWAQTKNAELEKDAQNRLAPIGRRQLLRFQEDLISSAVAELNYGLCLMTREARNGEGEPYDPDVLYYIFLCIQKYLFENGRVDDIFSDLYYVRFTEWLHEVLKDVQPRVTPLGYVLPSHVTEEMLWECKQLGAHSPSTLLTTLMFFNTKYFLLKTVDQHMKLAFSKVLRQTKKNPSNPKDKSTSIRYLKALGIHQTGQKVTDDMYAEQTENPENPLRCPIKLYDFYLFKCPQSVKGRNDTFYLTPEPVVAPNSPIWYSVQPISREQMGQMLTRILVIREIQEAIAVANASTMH
Chain of UniProt O96013 (O96013 whole entry, looked up): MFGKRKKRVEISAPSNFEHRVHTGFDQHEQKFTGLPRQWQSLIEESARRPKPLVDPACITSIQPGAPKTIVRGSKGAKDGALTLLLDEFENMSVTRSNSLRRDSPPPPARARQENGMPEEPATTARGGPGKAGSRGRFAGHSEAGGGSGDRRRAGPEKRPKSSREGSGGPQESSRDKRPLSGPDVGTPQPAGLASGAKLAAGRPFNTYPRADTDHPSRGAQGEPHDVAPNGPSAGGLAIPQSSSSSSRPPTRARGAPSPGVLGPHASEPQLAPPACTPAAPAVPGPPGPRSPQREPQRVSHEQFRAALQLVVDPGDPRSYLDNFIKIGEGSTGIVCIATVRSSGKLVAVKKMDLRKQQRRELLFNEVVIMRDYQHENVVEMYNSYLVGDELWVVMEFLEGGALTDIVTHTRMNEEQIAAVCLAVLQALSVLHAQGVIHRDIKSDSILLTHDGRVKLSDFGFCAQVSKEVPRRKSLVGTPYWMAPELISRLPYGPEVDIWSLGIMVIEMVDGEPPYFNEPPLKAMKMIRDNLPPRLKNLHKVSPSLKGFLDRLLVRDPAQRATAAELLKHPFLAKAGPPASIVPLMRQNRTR
Chain of UniProt O95997 (O95997 whole entry, looked up): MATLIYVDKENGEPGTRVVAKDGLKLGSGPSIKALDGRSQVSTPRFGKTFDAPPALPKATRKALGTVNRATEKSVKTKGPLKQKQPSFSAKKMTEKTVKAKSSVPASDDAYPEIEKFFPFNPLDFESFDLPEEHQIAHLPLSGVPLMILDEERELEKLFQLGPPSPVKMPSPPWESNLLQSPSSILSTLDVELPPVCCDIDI

Target | log2 fold change [1] | log2 fold change [2] | log2 fold change [3] | log2 fold change [4] | log2 fold change [5] | log2 fold change [6] | log2 fold change [7] | log2 fold change [8] | log2 fold change [9] | log2 fold change [10] | log2 fold change [11] | log2 fold change [12] | log2 fold change [13] | log2 fold change [14] | log2 fold change [15] | log2 fold change [16] | log2 fold change [17] | log2 fold change [18] | log2 fold change [19] | log2 fold change [20]
PRKD2 isoform 3 (UniProt Q9BZL6) | 0.04 | 0.214 | 0.022 | 0.055 | 0.003 | 0.004 | -0.126 | -0.347 | -0.04 | -0.075 | -0.046 | -0.057 | -1.03 (active) | 0.089 | -0.302 | -0.216 | 0.074 | 0.056 | 0.192 | -0.087
PSMD5 (UniProt Q16401) | -0.015 | 0.038 | 0.063 | -0.007 | 0 | 0.027 | -0.001 | -0.012 | 0.014 | -0.004 | 0.04 | -0.004 | 0.047 | -0.013 | -0.033 | -0.106 | -0.061 | -0.003 | 0 | -0.042
PEA15 isoform 2 (UniProt Q15121) | 0.001 | 0.042 | 0.056 | 0.026 | -0.014 | 0.055 | -0.006 | 0.072 | 0.016 | -0.064 | 0.025 | -0.024 | 0.054 | 0.007 | -0.079 | -0.045 | -0.046 | -0.004 | 0.007 | 0.038
PCK2 (UniProt Q16822) | 0.025 | -0.224 (active) | 0.108 | -0.009 | 0.038 | -0.016 | -0.023 | 0.072 | -0.018 | -0.001 | -0.029 | 0.021 | -0.013 | -0.059 | -0.019 | 0.063 | 0.035 | -0.011 | -0.005 | 0.053
QRICH1 (UniProt Q2TAL8) | 0.066 | 0.361 | -0.023 | 0 | 0.282 | 0.059 | -0.053 | -0.007 | 0.014 | -0.076 | -0.108 | -0.024 | 0.048 | 0.055 | -0.237 | -0.321 | 0.08 | 0.026 | 0.029 | -0.08
PTTG1 (UniProt O95997) | -0.024 | 0.094 | -0.024 | 0.029 | -0.043 | -0.005 | -0.205 | -0.045 | -0.024 | -0.093 | -0.026 | -0.017 | 0.057 | -0.069 | -0.03 | -0.002 | 0.393 (active) | 0.036 | 0.055 | -0.084
POLR2C (UniProt P19387) | 0.05 | 0.037 | -0.006 | -0.051 | -0.038 | -0.053 | 0.172 | 0.001 | 0.117 | 0 | -0.041 | -0.025 | 0.227 | 0.102 | 0.003 | 0.058 | 0.042 | 0.065 | -0.016 | -0.025
PRPF38A (UniProt Q8NAV1) | -0.032 | 0.035 | -0.01 | 0.049 | 0 | -0.046 | 0 | -0.08 | 0.008 | 0.018 | 0.011 | -0.051 | -0.237 (active) | 0.03 | 0.012 | -0.029 | 0.005 | 0.027 | 0.045 | -0.014
PECAM1 (UniProt P16284) | -0.039 | 0.072 | -0.055 | 0.057 | 0.054 | -0.024 | -0.05 | -0.133 | 0.057 | 0.021 | 0.021 | 0.004 | -0.031 | -0.002 | -0.082 | 0.141 | -0.057 | 0.012 | 0.039 | 0.261 (active)
PDCD4 (UniProt Q53EL6) | 0.107 | -0.041 | 0.14 | -0.051 | 0.16 | 0.145 | 0.072 | 0.108 | 0.024 | 0.027 | -0.043 | -0.05 | 0.271 | -0.042 | -0.091 | -0.194 | -0.015 | -0.046 | -0.123 | -0.17
PDCD6IP (UniProt Q8WUM4) | 0.162 | 0.167 | 0.045 | -0.044 | 0.122 | 0.014 | 0.031 | 0.043 | -0.095 | -0.122 | -0.156 | -0.11 | -0.039 | 0.046 | -0.198 | -0.327 | 0.019 | 0.084 | 0.015 | 0.044
PSME4 (UniProt Q14997) | -0.011 | 0.017 | -0.028 | 0.065 | 0.055 | 0.022 | -0.007 | 0.027 | 0.008 | 0.014 | 0.003 | -0.022 | -0.023 | -0.024 | -0.097 | -0.043 | 0.271 (active) | 0.068 | 0.023 | 0.105
PPIL4 (UniProt Q8WUA2) | 0.011 | 0.056 | -0.049 | 0.043 | -0.023 | 0 | 0.04 | -0.009 | -0.06 | -0.044 | -0.102 | 0.013 | -0.27 (active) | 0.101 | 0.04 | -0.114 | -0.065 | 0.055 | 0.002 | 0.066
PRPSAP2 (UniProt O60256) | 0.053 | 0.033 | -0.017 | -0.028 | -0.06 | 0.017 | -0.006 | 0.029 | -0.02 | 0.009 | 0.02 | 0.008 | 0.074 | -0.013 | 0.003 | 0.035 | -0.017 | -0.003 | 0.033 | 0.063
PARP1 (UniProt P09874) | 0.076 | 0.135 | 0.042 | -0.005 | 0.098 | -0.042 | 0.137 | 0.35 | -0.078 | -0.042 | -0.068 | -0.027 | -0.052 | 0.039 | 0.108 | -0.068 | 0.018 | -0.009 | -0.004 | 0.578 (active)
PAK4 (UniProt O96013) | 0.155 | -0.066 | 0.017 | -0.04 | 0.015 | 0.048 | -0.068 | -0.013 | 0.062 | -0.03 | 0.038 | -0.032 | 0.173 | -0.084 | 0 | 0.015 | 0.07 | 0.016 | -0.052 | 0.049
